Molecules are shown by their SMILES. The whole screen tested about 1,600 compounds, of which about 650 (41%) were called active. Roughly 39% stayed inconclusive and do not appear here. Calls come from the whole dose curve; as a rule, active = well fitted inhibition curve with a large enough effect; inconclusive = small, poorly fitted or top-dose-only effect; inactive = no such curve, though single readings can be large or run the other way. The set was probably picked from earlier hits. The entries come from a sample that favours actives as a whole.
Potency is the fitted concentration of half-maximal effect.

A short description of the assay: qHTS for Inhibitors of TGF-b: CCL64 Cells Orthogonal Assay for Cherry Picks. Note: nearly all actives have a fitted effect of over 65% in size. As to conditions: CCL64 CAGA-GFP reporter, TGF-b stimulated, GFP fluorescence, 18 h; series mostly up to 46.1 µM. The text has this:
TGF-b is a main component in the TGF-b signaling pathway which plays diverse roles in cellular and development pathways. TGF-b is the mediated by the transcription factors Smads. Although the Smad-dependent pathway is the primary canonical TGF-b signaling node, TGF-b1 can also activate alternative signaling pathways, including those involving MAPK (ERK, JNK and p38). This interaction may mediate or enhance Smad-dependent responses, or can exert Smad-independent effects. The complexity of this signaling cascade allows the TGF-b superfamily to perform unique, overlapping or redundant functions. We believe that targeting the TGF-beta pathway at the Smad-transcription factor level may eliminate the consequences of disrupting the entire pathway and offer specificity without affecting other signaling pathways. Smad3 is the primary transducer of TGF-b's signals and Smad3 regulates many functions attributed to TGF-b signaling. We hypothesize that Smad3 inhibitors will selectively eliminate Smad3-specific TGF-beta signals without undesired off-target effects. We aim to identify Smad3-small molecule antagonists using a quantitative high throughput screening (qHTS) approach. A high-throughput assay was developed to screen the NIH Molecular Libraries Small Molecule Repository (MLSMR). This is a cell based assay, where TGF-b is tagged with GFP. This orthogonal assay was run using CCL64 cells (as opposed to HepG2); activity was desired in this assay as this indicated the hits identified from the screen are not a cell-based artifact. MH087449NIH Chemical Genomics Center [NCGC] NIH Molecular Libraries Probe Centers Network [MLPCN] MLPCN Grant: MH087449 Assay Submitter (PI): Sushil Rane, National Institute of Diabetes and Kidney Diseases
Suspensions of trypsinized CCL64 CAGA-GFP cells were dispensed into white, tissue culture-treated, solid 1536-well plates at 5uL/well (1000 cells/well final concentration) in DMEM medium supplemented with 1% FBS. Plates were incubated at 37 degrees C for 2 hours, after which 23 nL of compounds or DMSO were delivered to each well using a pin tool. One uL of recombinant TGF-beta in DMEM (1% FBS) was then dispensed (500 pg/mL final concentration), and plates were incubated at 37 degrees C for 18 hours. The plates were measured on an Acumen eX3 Explorer plate reader for GFP fluorescence (ex488/em500-530). GFP values were calculated by determining the mean GFP fluorescence of individual cells, and compiling these values for each well to determine a total well GFP signal. The %Activity was determined from the corrected fluorescence values. A titration of the known TGF-B inhibitor SB431542 was included to monitor plate performance, while unstimulated […] (-TGF-B) control wells were used to normalize %Activity of identified inhibitors; unstimulated wells corresponded to 100%Activity (full inhibition), while stimulated cell controls (+DMSO) were used to normalize 0%Activity (no inhibition). Concentration-response curves were fitted to the signals arising from the resulting fluorescence. The concentration-effect curves were then classified based on curve quality (r2), response magnitude and degree of measured activity, and compounds were subsequently categorized based on their curve class.
Consider `CCC(C)(O)C(=O)OC1C(=O)OC2CC3C(C)=CC(=O)C(O)C3(C)C3C4(O)OCC23C1C(C)C4O` (stereo not given), for which the Potency was 0.231 µM (active). Next, `O=c1c2ccccc2nc(/C=C/c2ccc(F)cc2)n1-c1ccccc1O`: 18.4 µM (active); `COC(=O)C1=C(c2cc3ccccc3o2)C[C@@H]2CC[C@H]1N2C(=O)NC1CCCCC1`: 14.6 µM (active); `CC[C@H]1CN2CCc3cc(OC)c(OC)cc3[C@@H]2C[C@@H]1C[C@H]1NCCc2cc(OC)c(OC)cc21`: 0.116 µM (active). Turning to `O=Cc1cn(Cc2ccc(F)cc2Cl)c2ccccc12`, the Potency result was “inactive”.

Values taken from PubChem BioAssay AID720536 (National Center for Advancing Translational Sciences (NCATS), 2013).
